This note sets out measurements from PubChem BioAssay (NCATS).

Experiment [1] can be described thus: Quantitative High-Throughput drug screen in 47 multiple myeloma cell lines against the NCATS MIPE library collection: Karpas620_DSMZ cell viability assay (AID 1918959). Note: nearly all actives have a fitted effect of over 30% in size. Note: potency is the fitted concentration of half-maximal effect. The method in brief:
(§1)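 We plated 500 myeloma cells per well, pinned in MIPE 4.0 compounds, and incubated for 48 hours at 37C. ATP was then quantified with CellTiter-Glo, with DMSO and media-only wells defining 100% and 0%.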

A short description of experiment [2]: Quantitative High-Throughput drug screen in 47 multiple myeloma cell lines against the NCATS MIPE library collection: KMM1_JCRB cell viability assay (AID 1918960).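 For viability (% of DMSO): 100% = DMSO-treated cells and 0% = medium-only wells.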 Note: nearly all actives have a fitted effect of over 30% in size. Note: potency is the fitted concentration of half-maximal effect. The method in brief:
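CellTiter-Glo luminescence after 48 h exposure gives viability, scaled between DMSO-only (100%) and media-only (0%) controls. Library compounds are pinned onto 500 myeloma cells per well, incubated at 37C with 5% CO2.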

A short description of experiment [3]: Quantitative High-Throughput drug screen in 47 multiple myeloma cell lines against the NCATS MIPE library collection: KHM11_PLB cell viability assay (AID 1918962). Note: nearly all actives have a fitted effect of over 35% in size. Note: potency is the fitted concentration of half-maximal effect. The method in brief:
as §1

Experiment [4] can be described thus: Quantitative High-Throughput drug screen in 47 multiple myeloma cell lines against the NCATS MIPE library collection: H1112_PLB cell viability assay (AID 1918967; note: nearly all actives have a fitted effect of over 30% in size; note: potency is the fitted concentration of half-maximal effect). The essentials: (§2)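 Primary qHTS used for cherry-picking: cells at 500/well, library compounds for 48 h (37C, 5% CO2), luminescent ATP assay.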
Experiment [5] can be described thus: Quantitative High-Throughput drug screen in 47 multiple myeloma cell lines against the NCATS MIPE library collection: Karpas25_ECACC cell viability assay (AID 1918968; note: nearly all actives have a fitted effect of over 35% in size; note: potency is the fitted concentration of half-maximal effect). The essentials: as §2
The nature of experiment [6]: Quantitative High-Throughput drug screen in 47 multiple myeloma cell lines against the NCATS MIPE library collection: KMS27_JCRB cell viability assay (AID 1918970). Note: nearly all actives have a fitted effect of over 30% in size. The following applies: KMS27 myeloma cells, CellTiter-Glo ATP viability, 48 h; viability (% of DMSO): at 45.8 µM (top of the series). The method in brief: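 CellTiter-Glo luminescence after 48 h drug exposure at 37 °C; 500 cells/well, 1536-well format, pin-tool compound addition; DMSO = 100%, media-only = 0% viability.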

A short description of experiment [7]: Quantitative High-Throughput drug screen in 47 multiple myeloma cell lines against the NCATS MIPE library collection: KMS12BM_JCRB cell viability assay (AID 1918971). Note: nearly all actives have a fitted effect of over 35% in size. Note: potency is the fitted concentration of half-maximal effect. The essentials:
(§3)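 Luminescent ATP measurement with CellTiter-Glo gives viability, scaled between DMSO-only wells (100%) and media-only wells (0%). Cells, 500 per well, faced library compounds for 48 hours at 37C.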

The nature of experiment [8]: Quantitative High-Throughput drug screen in 47 multiple myeloma cell lines against the NCATS MIPE library collection: KMS12PE_JCRB cell viability assay (AID 1918972). Note: nearly all actives have a fitted effect of over 30% in size. Note: potency is the fitted concentration of half-maximal effect. The essentials: (§4)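 Viability readout: CellTiter-Glo luminescence following 5 min room-temperature incubation with reagent. Prior exposure: 48 h, 37C, humidified 5% CO2, 500 cells per well.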
Experiment [9] can be described thus: Quantitative High-Throughput drug screen in 47 multiple myeloma cell lines against the NCATS MIPE library collection: NCIH929_DSMZ cell viability assay (AID 1918978). Note: nearly all actives have a fitted effect of over 35% in size. Note: potency is the fitted concentration of half-maximal effect. The method in brief: (§5)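 Cells were exposed to library compounds for 48 hours, after which ATP was measured by CellTiter-Glo. Signal was taken as median relative luminescence units.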
Experiment [10] can be described thus: Quantitative High-Throughput drug screen in 47 multiple myeloma cell lines against the NCATS MIPE library collection: OCIMY1_PLB cell viability assay (AID 1918979). Note: nearly all actives have a fitted effect of over 35% in size. The essentials:
as §5

Experiment [11] can be described thus: Quantitative High-Throughput drug screen in 47 multiple myeloma cell lines against the NCATS MIPE library collection: JIM3_ECACC cell viability assay (AID 1918963; note: nearly all actives have a fitted effect of over 35% in size; note: potency is the fitted concentration of half-maximal effect). The method in brief:
as §1

Experiment [12] in a line: Quantitative High-Throughput drug screen in 47 multiple myeloma cell lines against the NCATS MIPE library collection: JJN3_DSMZ cell viability assay (AID 1918966; note: nearly all actives have a fitted effect of over 50% in size; note: potency is the fitted concentration of half-maximal effect). The essentials: as §2
Experiment [13] can be described thus: Quantitative High-Throughput drug screen in 47 multiple myeloma cell lines against the NCATS MIPE library collection: KMS26_JCRB cell viability assay (AID 1918975). Note: nearly all actives have a fitted effect of over 45% in size. Note: potency is the fitted concentration of half-maximal effect. The essentials: as §3
Experiment [14] is described as follows: Quantitative High-Throughput drug screen in 47 multiple myeloma cell lines against the NCATS MIPE library collection: MOLP8_DSMZ cell viability assay (AID 1918977). Note: nearly all actives have a fitted effect of over 45% in size. Note: potency is the fitted concentration of half-maximal effect. The essentials:
as §5

A short description of experiment [15]: Quantitative High-Throughput drug screen in 47 multiple myeloma cell lines against the NCATS MIPE library collection: JIM1_ECACC cell viability assay (AID 1918964; note: potency is the fitted concentration of half-maximal effect). The essentials: as §2
Experiment [16] can be described thus: Quantitative High-Throughput drug screen in 47 multiple myeloma cell lines against the NCATS MIPE library collection: INA6_PLB cell viability assay (AID 1918965; note: nearly all actives have a fitted effect of over 55% in size; note: potency is the fitted concentration of half-maximal effect). The method in brief:
as §4

Experiment [17] can be described thus: Quantitative High-Throughput drug screen in 47 multiple myeloma cell lines against the NCATS MIPE library collection: KMS20_JCRB cell viability assay (AID 1918973). Note: nearly all actives have a fitted effect of over 45% in size. Note: potency is the fitted concentration of half-maximal effect. The essentials: as §2
Experiment [18] in a line: Quantitative High-Throughput drug screen in 47 multiple myeloma cell lines against the NCATS MIPE library collection: KMS21BM_JCRB cell viability assay (AID 1918974). The following applies: ATP luminescence, 48 h; viability: at 45.8 µM (top of the series). The method in brief: as §2

Records with an inconclusive call do not appear. Values without a mark were called inactive. Calls of active or inactive are those of the source. Calls come from the whole dose curve; as a rule, active = well fitted curve in the direction sought with a large enough effect; inconclusive = small, poorly fitted or top-dose-only effect, or another doubt; inactive = no such curve, though single readings can be large; an effect the other way counts as inactive or inconclusive.

Regarding `C[C@H](NC(=O)Cc1cc(F)cc(F)c1)C(=O)N[C@H](C(=O)OC(C)(C)C)c1ccccc1`, the Potency result in experiment [1], in experiment [2], in experiment [3], in experiment [4], in experiment [5] and in experiment [6] was “inactive” throughout. Moreover, the Potency result in experiment [8], in experiment [9] and in experiment [10] was “inactive” each time. Besides, the Potency in [7] was 4.69 µM (active).
For the molecule `CN[C@H](CC(C)C)C(=O)N[C@H]1C(=O)N[C@@H](CC(N)=O)C(=O)N[C@@H]2C(=O)N[C@H]3C(=O)N[C@H](C(=O)N[C@H](C(=O)O)c4cc(O)cc(O)c4-c4cc3ccc4O)[C@H](O)c3ccc(c(Cl)c3)Oc3cc2cc(c3O[C@@H]2O[C@H](CO)[C@@H](O)[C@H](O)[C@@H]2O[C@H]2C[C@](C)(N)[C@H](O)[C@H](C)O2)Oc2ccc(cc2Cl)[C@H]1O`, the Potency result in experiment [1], in experiment [2], in [11], in [12], in experiment [4] and in experiment [8] was “inactive” each time. Besides, the Potency entry in [13], in experiment [14], in [9] and in [10] was “inactive” each time.
`C=C(C)[C@@H]1CC[C@]2(C)CC[C@]3(C)[C@H](CC[C@@H]4[C@@]5(C)CC[C@H](O)C(C)(C)[C@H]5CC[C@]43C)[C@@H]12`: the Potency result in experiment [1], in experiment [2], in [11], in experiment [15], in [16] and in [4] was “inactive” throughout. In addition, the Potency result in experiment [5], in [6], in [7], in experiment [8], in [17] and in [13] was “inactive” in each case. For the same molecule, the Potency entry in [14] and in experiment [9] was “inactive” throughout.
Turning to `CCCCOc1ccc(C(=O)Nc2ccc(F)cc2F)cc1`, the Potency entry in experiment [1], in experiment [2], in experiment [11], in experiment [15], in [4] and in [5] was “inactive” each time. The Potency entry in experiment [9] was “inactive”. Also, in [18], the viability was 103% (active).
Turning to `CCCc1nc(C(C)(C)O)c(C(=O)O)n1Cc1ccc(-c2ccccc2-c2nn[nH]n2)cc1`, the Potency result in experiment [1], in [2], in experiment [3], in experiment [11], in experiment [12] and in experiment [5] was “inactive” throughout. The Potency entry in experiment [6], in [7], in experiment [8], in experiment [9] and in experiment [10] was “inactive” throughout.
As for `C[C@@H]1C(=O)O[C@H]2CC34[C@H]5C[C@@H](C(C)(C)C)C36[C@H](OC(=O)[C@@H]6O)O[C@@]4(C(=O)O5)[C@]21O` (stereo not given in full), the Potency result in experiment [1], in experiment [2], in experiment [11], in [15], in experiment [16] and in experiment [4] was “inactive” each time. Further, the Potency result in [5], in experiment [7], in experiment [8], in [17], in [14] and in experiment [9] was “inactive” in each case.
Turning to `CC(C)(O)CC[C@@H](O)[C@](C)(O)[C@H]1CC[C@@]2(O)C3=CC(=O)[C@@H]4C[C@@H](O)[C@@H](O)C[C@]4(C)[C@@H]3CC[C@]12C`, the Potency result in [1], in experiment [2], in experiment [11], in experiment [15], in experiment [12] and in experiment [4] was “inactive” each time. The Potency result in [5], in [6], in experiment [8], in experiment [9] and in experiment [10] was “inactive” in each case.
With `CN1C(C(=O)Nc2ccccn2)=C(O)c2sc(Cl)cc2S1(=O)=O`, the Potency result in experiment [1], in [2], in experiment [6], in experiment [8] and in experiment [10] was “inactive” each time. The Potency in experiment [3] is 3.32 µM (active); in experiment [11], 3.72 µM (active); in experiment [12], 3.72 µM (active); in [5], 2.64 µM (active); in experiment [17], 2.09 µM (active); in experiment [13], 14.8 µM (active). For the same molecule, the Potency in [9] is 1.66 µM (active).
In the case of `C[C@H](O)[C@@H]1C(=O)N2C(C(=O)O)=C(S[C@@H]3CN[C@H](CNS(N)(=O)=O)C3)[C@@H](C)[C@@H]12`, the Potency result in experiment [1], in [2], in experiment [11], in [15], in experiment [4] and in [5] was “inactive” throughout. Also, the Potency entry in [6], in experiment [17], in experiment [13], in experiment [9] and in experiment [10] was “inactive” each time.
As to `COC(=O)[C@H](CCCN=C(N)N)NS(=O)(=O)c1ccc(C)cc1`, the Potency result in experiment [1], in experiment [2], in [3], in [15], in experiment [4] and in [6] was “inactive” each time. Further, the Potency result in [17], in [13] and in experiment [9] was “inactive” each time.
For the molecule `COc1cc([C@@H]2c3cc4c(cc3[C@@H](O[C@@H]3O[C@@H]5CO[C@@H](c6cccs6)O[C@@H]5[C@H](O)[C@@H]3O)[C@H]3COC(=O)[C@H]23)OCO4)cc(OC)c1O`, the Potency in experiment [1] was 2.96 µM (active); in experiment [2], 0.743 µM (active); in experiment [11], 0.833 µM (active); in experiment [15] it was 0.209 µM (active); in experiment [12], 13.2 µM (active); in experiment [4] it was 0.59 µM (active). For the same molecule, the Potency in experiment [5] is 1.87 µM (active); in [8], 1.32 µM (active); in experiment [13] it was 16.6 µM (active); in [9], 14.8 µM (active).
In the case of `Nc1cccc2c1C(=O)N(C1CCC(=O)NC1=O)C2=O` (stereo not given), the Potency was 0.0209 µM (active) in [1], 0.0935 µM (active) in experiment [11], 4.18 µM (active) in [16] and 8.33 µM (active) in [5]. The Potency entry in [2], in experiment [4], in [6], in experiment [8] and in experiment [14] was “inactive” each time.
Regarding `C[N+]1(C)[C@@H]2C[C@@H](OC(=O)C(O)(c3cccs3)c3cccs3)C[C@H]1[C@@H]1O[C@@H]12`, the Potency result in [1], in [2], in experiment [11], in experiment [12], in experiment [4] and in [6] was “inactive” each time. Besides, the Potency result in [8], in experiment [17], in experiment [14], in experiment [9] and in [10] was “inactive” in each case.
In the case of `Cc1noc(-c2ccc(CSCCC(=O)O)cc2)c1NC(=O)OC(C)c1ccccc1Cl` (stereo not given), the Potency result in [1], in experiment [2], in experiment [3], in [11], in experiment [4] and in [6] was “inactive” in each case. Further, the Potency entry in experiment [7], in experiment [13], in [14] and in experiment [9] was “inactive” throughout.
As to `N#Cc1ccc(COC[C@H]2O[C@@H](n3c(NCc4ccc(Cl)c(Cl)c4)nc4c(N)ncnc43)[C@@H](O)[C@@H]2O)cc1`, the Potency is 0.418 µM (active) in experiment [1]; 5.26 µM (active) in [2]; 14.8 µM (active) in experiment [11]; 3.72 µM (active) in experiment [15]; 7.43 µM (active) in experiment [16]; 7.43 µM (active) in [4]. In addition, the Potency is 23.5 µM (active) in experiment [5]; 5.9 µM (active) in experiment [7]; 3.72 µM (active) in experiment [8]; 2.35 µM (active) in experiment [13]; 16.6 µM (active) in experiment [14]; 20.9 µM (active) in experiment [9].
